# Test results: PubChem BioAssay AID449739 (Vanderbilt High Throughput Screening Facility, 2010)
# The whole screen tested about 100,000 compounds, of which about 4,200 (4.2%) were called active. The entries come from a sample that favours actives as a whole. Values without a mark were called inactive.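 Rule for the calls: active = single-dose well whose peak fluorescence ratio is a statistical outlier from its plate by either plate-standardised score or position-corrected B-score; inactive = the rest.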
# Target: Voltage-dependent T-type calcium channel subunit alpha-1H (Homo sapiens) (UniProt O95180)
# Test: Cav3.2 calcium influx blockers – cell-based, Fluo-4 calcium fluorescence, FDSS, MLSMR library, primary screen (AID 449739)
# Conditions: Cav3.2-expressing cells, at 10 µM, stronger effect = lower value
# Voltage-dependent T-type calcium channel subunit alpha-1H (Homo sapiens), sequence (O95180 whole entry, looked up): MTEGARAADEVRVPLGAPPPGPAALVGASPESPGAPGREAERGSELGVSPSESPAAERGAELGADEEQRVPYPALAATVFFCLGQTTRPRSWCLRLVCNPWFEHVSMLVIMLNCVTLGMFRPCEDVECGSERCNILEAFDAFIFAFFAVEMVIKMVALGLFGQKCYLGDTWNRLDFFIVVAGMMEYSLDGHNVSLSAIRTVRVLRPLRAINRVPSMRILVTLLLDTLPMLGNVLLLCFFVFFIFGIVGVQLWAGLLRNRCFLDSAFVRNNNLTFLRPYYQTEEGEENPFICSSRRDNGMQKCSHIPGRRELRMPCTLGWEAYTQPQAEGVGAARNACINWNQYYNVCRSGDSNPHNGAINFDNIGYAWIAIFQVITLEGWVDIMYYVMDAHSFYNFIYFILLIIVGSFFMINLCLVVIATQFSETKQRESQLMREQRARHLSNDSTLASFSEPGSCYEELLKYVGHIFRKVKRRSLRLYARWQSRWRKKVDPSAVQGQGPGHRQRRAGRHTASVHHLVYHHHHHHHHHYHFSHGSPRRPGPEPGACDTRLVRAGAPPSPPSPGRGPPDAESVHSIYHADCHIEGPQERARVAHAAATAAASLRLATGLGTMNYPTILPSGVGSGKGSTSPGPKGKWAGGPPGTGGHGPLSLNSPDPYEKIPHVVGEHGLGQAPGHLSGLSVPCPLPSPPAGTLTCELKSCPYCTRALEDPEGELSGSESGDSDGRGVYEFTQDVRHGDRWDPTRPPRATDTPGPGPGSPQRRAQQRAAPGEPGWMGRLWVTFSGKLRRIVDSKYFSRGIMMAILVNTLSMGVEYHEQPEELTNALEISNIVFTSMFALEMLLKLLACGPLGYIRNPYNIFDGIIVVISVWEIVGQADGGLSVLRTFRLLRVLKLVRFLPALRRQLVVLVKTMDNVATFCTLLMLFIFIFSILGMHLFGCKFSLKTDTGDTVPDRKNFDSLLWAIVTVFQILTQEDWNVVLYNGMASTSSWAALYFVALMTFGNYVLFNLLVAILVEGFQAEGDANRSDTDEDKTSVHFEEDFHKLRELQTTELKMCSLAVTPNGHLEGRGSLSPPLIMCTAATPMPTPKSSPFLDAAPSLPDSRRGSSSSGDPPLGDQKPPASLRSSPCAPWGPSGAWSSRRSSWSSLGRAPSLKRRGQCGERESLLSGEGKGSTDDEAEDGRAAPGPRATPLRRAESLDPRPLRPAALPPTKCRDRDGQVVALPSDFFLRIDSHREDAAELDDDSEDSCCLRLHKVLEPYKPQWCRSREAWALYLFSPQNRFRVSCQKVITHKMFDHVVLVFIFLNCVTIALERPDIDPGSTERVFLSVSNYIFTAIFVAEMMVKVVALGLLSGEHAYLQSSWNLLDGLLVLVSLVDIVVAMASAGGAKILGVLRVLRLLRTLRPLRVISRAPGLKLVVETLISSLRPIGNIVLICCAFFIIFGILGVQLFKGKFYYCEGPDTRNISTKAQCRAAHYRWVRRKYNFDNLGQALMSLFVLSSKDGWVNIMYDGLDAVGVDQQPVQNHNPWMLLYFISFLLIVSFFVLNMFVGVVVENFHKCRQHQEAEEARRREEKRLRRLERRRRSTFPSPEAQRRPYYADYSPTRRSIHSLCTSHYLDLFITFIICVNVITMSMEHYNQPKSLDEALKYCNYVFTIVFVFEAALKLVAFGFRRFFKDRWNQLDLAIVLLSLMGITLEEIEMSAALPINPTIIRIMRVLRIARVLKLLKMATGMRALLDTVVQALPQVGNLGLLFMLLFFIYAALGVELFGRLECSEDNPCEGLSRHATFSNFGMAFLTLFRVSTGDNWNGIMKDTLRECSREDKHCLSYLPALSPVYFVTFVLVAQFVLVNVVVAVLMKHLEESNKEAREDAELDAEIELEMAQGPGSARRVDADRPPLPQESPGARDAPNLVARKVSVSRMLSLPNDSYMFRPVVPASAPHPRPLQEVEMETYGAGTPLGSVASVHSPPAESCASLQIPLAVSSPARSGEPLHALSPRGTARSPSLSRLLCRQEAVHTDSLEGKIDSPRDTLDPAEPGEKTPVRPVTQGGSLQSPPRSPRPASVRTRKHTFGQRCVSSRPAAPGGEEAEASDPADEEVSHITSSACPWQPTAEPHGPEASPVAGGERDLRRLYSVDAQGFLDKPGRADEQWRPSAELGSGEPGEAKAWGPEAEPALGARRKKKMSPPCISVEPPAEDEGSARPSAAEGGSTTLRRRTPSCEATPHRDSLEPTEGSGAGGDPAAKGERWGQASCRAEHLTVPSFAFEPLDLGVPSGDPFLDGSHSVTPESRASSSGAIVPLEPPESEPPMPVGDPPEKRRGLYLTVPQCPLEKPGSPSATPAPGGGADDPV
row,Structure (SMILES),B-score
1,CC(C)(C)NC(=O)NC(=O)COC(=O)CCC1CCCCC1,-0.871
2,COc1cc(/C=N\NC(=O)CNC(=O)c2cccc([N+](=O)[O-])c2)ccc1O,0.194
3,CCN(CC)c1ccc(NC(=O)c2ccc(Cl)nc2)cc1,-0.986
4,CCC1(CC)Cc2ccccc2-c2nc3ccccc3c(=O)n21,-0.963
5,O=C1N=C2SCCN2/C1=C\c1c(Cl)cccc1Cl,-7.62 (active)
6,Cc1cc2c(c(=O)n1Cc1ccco1)C(c1ccccc1)C(C#N)=C(N)O2 (centres undefined),0.691
7,Cn1cc(CCC(=O)NCc2ccc3c(c2)OCO3)c2ccccc21,-2.19
8,C[C@@H](C(=O)N1CCNCC1)n1cc(CCC(=O)O)nn1,0.81
9,O=C(COc1ccc(Cl)cc1)NCCC1=CCCCC1,-2.12
10,COc1ccc(NC(=O)CSc2nc(NS(=O)(=O)c3ccc(C)cc3)cc(=O)[nH]2)cc1,-6.39 (active)
11,CCO[C@H]1OC(C(=O)N2CCOCC2)=C[C@@H](c2ccc3c(c2)OCO3)[C@@H]1CCCO,-0.694
12,C#Cc1ccc([C@@H]2C=C(C(=O)O)O[C@H](OCCCCO)C2)cc1,-1.58
13,CC(C)c1ccc(N2CCN(C(=O)c3ccccc3NC(=O)/C=C(\C(=O)O)c3ccccc3)CC2)cc1,-0.303
14,Fc1ccccc1COc1ccccc1CNCc1ccncc1,0.584
15,Cc1onc(-c2ccccc2Cl)c1C(=O)NCCn1ccc2ccccc21,-3.91 (active)
16,COC(C[C@@H]1O[C@@H]1C(=O)[C@@H](C)OCc1ccccc1)OC,0.0102
17,Cc1nn(C)cc1/C=N/NC(=O)c1sc2ccccc2c1Cl,2.17
18,CCOC(=O)N1CCN(C(=O)CN(c2ccc(C)c(C)c2)S(=O)(=O)c2ccccc2)CC1,-1.16
19,Cc1cc(C)cc(NC(=O)c2cccc(NC(=O)C3C4CC5OC(=O)C3C5C4)c2)c1 (centres undefined),-0.673
20,COC(=O)Cn1c2ccc(C)cc2c2nc(C)sc21,1.71
21,CCOC(=O)c1ccc(N2C(=O)CC(N(C)Cc3ccccc3)C2=O)cc1 (centres undefined),0.0731
22,COc1ccc(NC(=O)CCN2CCCC2)c(OC)c1,0.0598
23,O=C(NC1CC1)c1ccc2c(c1)NC(=O)c1ccccc1S2,-0.133

row,Structure (SMILES),B-score
1,Cc1cc(C)cc(OCC(=O)NNC(=O)c2cc3ccccc3oc2=O)c1,0.0296
2,Cn1c(=O)c2c(ncn2CC(=O)N2CCN(c3ccccc3)CC2)n(C)c1=O,0.538
3,O=C(CSCc1ccc([N+](=O)[O-])cc1)NCCSCc1ccccc1,-6.39 (active)
4,Cc1ccc(C)c(NC(=O)C2Cc3ccccc3CN2C(=O)OCc2ccccc2)c1 (centres undefined),-6.09 (active)
5,CCCCCCNS(=O)(=O)c1ccccc1Br,-1.42
6,CCOc1ccc(NC(=O)CN2CCN(CC(=O)Nc3ccc(OC)cc3)CC2)cc1,1.58
7,CCCn1c(SCC(=O)Nc2cccc(C(=O)OCC)c2)nnc1-c1ccoc1C,-5.22 (active)
8,CN1CC(c2ccccc2)C2(COc3ccccc3C2=O)C12C(=O)Nc1ccccc12 (centres undefined),-2.68
9,Cc1nc(C(=O)Nc2ccc(Cl)cc2)sc1C1(C)CC(c2ccccc2)=NO1 (centres undefined),0.201
10,COCOc1cc(O)c(C(=O)/C=C/c2ccc(OCOC)c(OCOC)c2)c(OCOC)c1,0.785
11,NC(=O)C1=C[C@H](c2csc3ccccc23)C[C@H](OCc2ccc(CO)cc2)O1,0.00737
12,C=CCOC(=O)C1=C[C@@H](c2ccccc2)C[C@@H](OCc2ccc(CO)cc2)O1,-1.02
13,CC(N=Cc1nc(-c2ccccc2)oc1O)c1ccccc1 (centres undefined),-4.84 (active)
14,N/C(=N\OC(=O)CCC1CCCCC1)c1ccccn1,0.693
15,C/C(=N\NS(=O)(=O)c1cccc([N+](=O)[O-])c1)c1cc2ccccc2o1,-0.824
16,COc1ccccc1NC(=O)CSc1nnc(-c2ccoc2C)n1CCc1ccccc1,-2.79
17,Clc1ccc(Cn2ncc3c(NCc4cccnc4)ncnc32)cc1,-4.69 (active)
18,Nc1c(-c2cccc(Cl)c2)cnn1-c1cccc([N+](=O)[O-])c1,-4.85 (active)
19,COc1cccc(NC(=O)CN(C)S(=O)(=O)c2ccc(C)cc2)c1,0.446
20,CC(C)c1ccc(C(=O)NCCCc2ccccc2)cc1,-4.2 (active)
21,Cc1cc(/C=C2/SC(=O)N(CC(=O)OC(C)C)C2=O)c(C)n1C,0.168
22,COCCNC(=O)CN(C(=O)CCC(=O)Nc1cc(C)on1)c1ccc(C)cc1C,0.162
23,CCC(C)NC(=O)c1c(N)n(/N=C/c2cccs2)c2nc3ccccc3nc12 (centres undefined),-0.663

row,Structure (SMILES),B-score
1,Cc1ccc(C(C(=O)NC2CCCC2)N(Cc2ccco2)C(=O)CCC(=O)Nc2ccccn2)cc1 (centres undefined),0.124
2,COc1ccc(SCCN2CCN(CC(C)C)CCC2=O)cc1,0.677
3,Cc1nnsc1S(=O)(=O)Cc1ccccc1Cl,0.123
4,COc1ccccc1NC(=O)CSc1nnc(Cn2nnc(-c3ccccc3)n2)n1-c1ccccc1,-7.2 (active)
5,Cc1cnc(NC(=O)CSc2c(Cl)cccc2Cl)s1,-0.466
6,O=C(Cc1ccc(S(=O)(=O)N2CCCC2)s1)NC1CCCCCC1,0.271
7,CCNC(=O)c1c(O)c2cccc3c2n(c1=O)CC3,-0.155
8,O=C(CSc1nnc(-c2cccnc2)n1Cc1ccco1)c1ccc(Cl)cc1,0.695
9,CCC(=O)Nc1ccc(C(=O)Nc2cc(C)on2)cc1,0.744
10,O=C(NCC1CC1)c1onc(CSc2ccccc2)c1C(=O)NCC1CC1,-1.14
11,COC(=O)CCCC1=CC2=CC(=O)C(C)(OC(=O)c3cccs3)C(=O)C2=CN1CC(C)C (centres undefined),0.582
12,CCO[C@@H]1OC(C(=O)NC2CC2)=C[C@H](C)[C@H]1CCCO,0.361
13,CS(=O)(=O)N1CCN(c2ccc(C(=O)NC3C4CC5CC(C4)CC3C5)cc2[N+](=O)[O-])CC1 (centres undefined),0.716
14,Cc1cnc(NC(=O)CSc2nnc(-c3ccc(Cl)cc3Cl)n2N)s1,-4.55 (active)
15,CS(=O)(=O)N(CC(=O)N1CCN(c2ccc(F)cc2)CC1)C1CCCCC1,1.32
16,CCN(CC)CCN1C(=O)C(=O)/C(=C(/O)c2cnn(-c3ccccc3)c2C)C1c1cccs1 (centres undefined),0.414
17,C=CCOC(=O)C1=C(C)NC(C)=C(C(=O)OCC=C)C1c1cccs1,-3.25
18,O=C(NNS(=O)(=O)c1ccc(Cl)cc1)C1CCN(Cc2ccccc2)CC1,0.455
19,CCN(CC)S(=O)(=O)c1ccc(NC(=O)CN(c2cccc(F)c2)S(C)(=O)=O)cc1,-6.56 (active)
20,COc1cccc(C(=O)NNC(=O)c2ccccc2Br)c1,0.232
21,Cc1ccccc1NC(=S)Nc1cccc([N+](=O)[O-])c1,-0.107
22,COC(=O)c1ccc(NC(=O)Nc2ccc(C)cc2)cc1,0.0358
23,Cc1ccc(C)c(NC(=O)CSc2nnc(Cc3cccn3C)n2-c2ccc(F)cc2)c1,-2.84

row,Structure (SMILES),B-score
1,Cc1nn(C)c(Oc2ccc(Cl)cc2)c1C=O,-0.0899
2,CCCCN1C(=S)NC[C@@H]1C(C)CC (some centres undefined),-0.603
3,Cc1ccc(-n2c(C)cc(/C=N/Nc3ccc([N+](=O)[O-])cn3)c2C)c(C)c1,-3.21
4,COc1ccc(C(C(O)C(=O)c2c[nH]c3ccccc23)N2CCN(c3ccccc3)CC2)cc1 (centres undefined),-6.38 (active)
5,CCOC(=O)C1Cn2c(nc3c(c2=O)C(C)(CC)Cc2ccccc2-3)S1 (centres undefined),-9.41 (active)
6,Cc1ccc(C)c(NC(=O)C2CC(=O)N(C(C)C)C2)c1 (centres undefined),-0.00724
7,CCOc1ccccc1Nc1nnc(SCc2ccc(C(=O)OC)o2)s1,-3.2
8,CCN(CC)C(=O)CC(c1ccc2c(c1)OCO2)c1c(OC)cc(OC)c2c(-c3ccccc3)cc(=O)oc12 (centres undefined),-1.45
9,COc1ccccc1NC(=O)CSc1nnc(Cc2cccn2C)n1-c1ccc(F)cc1,-2.37
10,O=c1c2ccccc2nc2n1C(CSc1ccc(F)cc1)CN2 (centres undefined),1.22
11,COc1ccccc1OCCNc1cc(N2CCOCC2)ccc1[N+](=O)[O-],-0.763
12,O=C(CCCN1C(=O)c2cccc3cccc(c23)C1=O)N1CCN(Cc2ccc3c(c2)OCO3)CC1,-2.86
13,NC(=O)CSc1c[nH]c2ccccc12,0.666
14,COc1ccc(OC)c(NC(=O)CCN2CCC(C)CC2)c1,-3.95 (active)
15,CNC(C)C#Cc1ccc2sc3cc(OC)c(OC)cc3c(=O)c2c1 (centres undefined),-1.08
16,O=C(NCCc1ccccc1)c1ccc(OCCOc2ccccc2)cc1,-0.578
17,CCOC(=O)N1CCN(C(=O)CN(C2CCCCC2)S(C)(=O)=O)CC1,-0.0305
18,CC(C)Oc1ccc(CCc2n[nH]c(=S)n2Cc2ccccc2)cc1,-1.48
19,COC(=O)C1=C(Nc2ccc(OC)cc2)C=C(C)C(C(=O)OC)C1c1ccc(C)cc1 (centres undefined),-5.75 (active)
20,C=CCNc1nc(N)c(C(=C(C#N)C#N)c2ccccc2)s1,-0.0432
